PLAP activator = PLAP enzyme activators, biochemical, luminescence, HTS | purified PLAP enzyme, luminescent substrate read-out; active compounds read high | activation fold at 20 µM | 96,000 tested, 1.2% active | AID 696, 2007; in the data active = activation fold above about 2
Target sequence (P05187 whole entry, looked up): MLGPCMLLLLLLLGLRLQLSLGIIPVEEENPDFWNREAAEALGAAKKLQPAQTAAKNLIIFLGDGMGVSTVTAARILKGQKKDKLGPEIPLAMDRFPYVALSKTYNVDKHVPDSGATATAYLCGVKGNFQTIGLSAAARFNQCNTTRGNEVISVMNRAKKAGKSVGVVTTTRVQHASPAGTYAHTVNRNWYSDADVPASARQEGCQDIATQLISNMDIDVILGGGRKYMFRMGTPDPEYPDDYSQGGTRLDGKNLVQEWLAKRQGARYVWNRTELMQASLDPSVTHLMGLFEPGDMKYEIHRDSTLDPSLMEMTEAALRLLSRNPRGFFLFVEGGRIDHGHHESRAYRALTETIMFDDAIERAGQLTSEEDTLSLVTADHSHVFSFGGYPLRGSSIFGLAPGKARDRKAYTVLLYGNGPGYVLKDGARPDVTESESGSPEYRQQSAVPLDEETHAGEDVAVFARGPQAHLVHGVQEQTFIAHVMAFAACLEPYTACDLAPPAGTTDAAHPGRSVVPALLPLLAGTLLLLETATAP
CYP2C19 inhib = blockers of cytochrome P450 2C19 activity – biochemical, luminescence, ADME assay, primary screen | P33261 | inhibition, % at 5 µM | CYP2C19 Supersomes, luciferin-H EGE luminescence, 30 min | AID 778, 2007 | 96,000 tested, 21% active;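 active = CYP2C19 inhibition above a set limit at 5 µM in the primary screen, cut at about 50% in these data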
CYP2C19 act = human CYP2C19 activators, primary screen, biochemical, luminescence; activation factor at 5 µM; recombinant CYP2C19, luciferin-H EGE luminescence; active compounds read high; 0 = fully inhibited enzyme, 1 = untreated enzyme; Cytochrome P450 2C19 (Homo sapiens), P33261; AID 1025, 2008; 96,000 tested, under 10 active;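 active = activation factor of at least 2 at 5 µM in the primary screen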
CYP2C9 activ = human CYP2C9 activators, primary screen, biochemical, luminescence; Cytochrome P450 2C9 (Homo sapiens), P11712; recombinant CYP2C9, luciferin-H conversion; active compounds read high; factor 1 = untreated enzyme, 0 = blocked; activation factor at 5 µM; 96,000 tested, 1.4% active;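 active = activation factor of 2 or more for CYP2C9 at a 5 µM dose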
CYP2C9 inh = blockers of cytochrome P450 2C9 activity – biochemical, luminescence, ADME assay, primary screen; P11712; CYP2C9 Supersomes, luciferin-H conversion; inhibition, % at 5 µM; 96,000 tested, 20% active;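 active = blocking of liver enzyme CYP2C9 beyond about 50% at 5 µM, limit read from the data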
A number is an active result; - = inactive; . = no result shown. Only some compounds are listed: those with a hit (about 31% of all), similar ones and a draw of the others.

SMILES	PLAP activator	CYP2C19 inhib	CYP2C19 act	CYP2C9 activ	CYP2C9 inh
Cc1ccc(NC(=S)NNC(=O)Cn2nc([N+](=O)[O-])cc2C)cc1	2	-	-	-	-
Cc1cc(N2CCC(C)CC2)nc2cccc(O)c12	-	-	-	3	-
O=C(c1ccccc1)c1ccc(N2CCNCC2)cc1	-	76.9	-	-	-
Oc1ccc(-c2nc3ccccn3c2NCc2ccc3c(c2)OCO3)cc1	-	68	-	-	-
CC(=O)c1cccc(S(=O)(=O)N2CCN(c3nc4cc(C)cc(C)c4cc3C#N)CC2)c1	-	58.4	-	-	67.0
O=C(C1CCCN(Cc2ccccc2)C1)N1CCc2ccccc2C1 (stereo not drawn)	-	-	-	-	-
CCCCCCn1c(COc2ccccc2F)nnc1SCC(=O)N1c2ccccc2NC(=O)C1(C)C	-	-	-	-	-
CCN(C(=O)c1ccc(C(C)(C)C)cc1)c1nnc(Cn2nnc3ccccc32)s1	-	-	-	-	52
CCN(CC)c1nc(-c2ccc(Cl)cc2)cc(C(F)(F)F)c1C#N	-	-	-	-	-
CCc1cc(=O)oc2cc(C)c3c(C)coc3c12	-	63	-	-	-
Cc1ccc(-n2c(C)nnc2SCC(=O)N2CCc3ccccc3C2)cc1C	-	-	-	.	.
CCOC(=O)N1CCN(C(=O)C2c3cc(OC)c(OC)cc3C(=O)N3CCc4ccccc4C23)CC1 (stereo not drawn)	-	-	-	-	76.2
Cc1cc(C)nc(NC(=O)c2c(-c3ccccc3Cl)noc2C)n1	-	-	-	-	-
COc1cc(/C=C2/S/C(=N/S(=O)(=O)c3ccccc3)NC2=O)c([N+](=O)[O-])cc1OC	-	-	-	-	99
CCOC(=O)c1sc(NC(=O)CN2C(=O)c3cccc4cccc(c34)C2=O)nc1C	-	-	-	-	-
Cc1cccn2c(=O)c(C=O)c(N3CCCCCC3)nc12	-	-	-	-	-
COc1ccc(C(=O)c2sc(Nc3ccccc3)c(C(=O)Nc3ccc(OC)c(OC)c3)c2N)cc1	-	-	-	-	-
CNc1ccccc1C(C)(C)c1cc(-c2ccco2)n[nH]1	-	53.5	-	-	-
COc1ccc(OC)c2[nH]c(=O)c(CCNC(=O)C3CCCCC3)cc12	-	-	-	2.4	-
O=C(O)c1cc(-c2ccco2)nc2ccc(Br)cc12	-	-	-	-	-
C=CCn1c(SCC(=O)N2CCOCC2)nc(O)c(Cc2ccccc2)c1=O	-	-	-	-	-
COc1ccc(C2(CNC(=O)c3ccc(Br)o3)CCOCC2)cc1	-	-	-	-	-
NC(=O)c1ccsc1NC(=O)c1nc(-c2ccccc2)n(-c2ccccc2)n1	-	-	-	-	61
O=C(CN1C(=O)c2ccccc2C1=O)Nc1ccccc1F	-	-	-	-	-
O=C(NCC1CCCO1)c1ccc(CS(=O)(=O)c2ccc(Cl)cc2)o1 (stereo not drawn)	-	-	-	-	-
SMILES	PLAP activator	CYP2C19 inhib	CYP2C19 act	CYP2C9 activ	CYP2C9 inh
Cc1c(NC(=O)C(C)OC(=O)CC2Sc3ccccc3NC2=O)c(=O)n(-c2ccccc2)n1C (stereo not drawn)	-	-	-	-	-
Cc1sc(NC(=O)c2ccc(OCC(C)C)cc2)c(C(N)=O)c1-c1ccc(Cl)cc1Cl	-	-	-	-	68
CCOC(=O)CN(C(=O)CSc1nnc(-c2ccc(OC)c(OC)c2)o1)c1ccccc1	-	-	-	-	-
COC(=O)c1cc(=O)n(Cc2ccc3c(c2)OCO3)c(=Nc2ccccc2)s1	-	-	-	-	68
Clc1ccc(OCCn2ccnc2)c(Cl)c1	-	95	-	-	96
CCC(Sc1nc2ccccc2c(=O)n1CC1CCCO1)C(=O)NCc1cccnc1 (stereo not drawn)	-	-	-	-	76.0
COc1ccc(OCCNc2cc(N3CCOCC3)ccc2[N+](=O)[O-])cc1	-	-	-	-	63
CC1CCCN(C(=O)CCCn2c(=S)[nH]c3ccccc3c2=O)C1 (stereo not drawn)	-	53.1	-	-	51.2
O=C(Nc1ccc2c(c1)OCO2)N1CCN(c2ncc(C(F)(F)F)cc2Cl)CC1	-	-	-	-	-
CCOC(=O)C1CCN(C(=O)c2c(-c3c(F)cccc3Cl)noc2C)CC1	-	-	-	-	-
CC1(C)CC(=O)c2c(n(-c3cccc4ccccc34)ccc2=O)C1	-	-	-	-	-
CCOC(=O)c1sc(NC(=O)COC(=O)c2ccco2)nc1C	-	-	-	-	-
CCc1ccc2c(c1)C(c1ccc([N+](=O)[O-])cc1)=NNC(c1ccc(F)cc1)=N2	-	-	-	-	-
Cc1nc(N2CCN(S(=O)(=O)c3cccc4nonc34)CC2)c2c3c(sc2n1)CCCC3	-	-	-	-	-
c1ccc2c(c1)CC1(CCCC1)n1nnnc1-2	-	-	-	-	-
O=C(Cc1c(F)cccc1Cl)N1CCCC1	-	-	-	-	-
CC(C)C12CN3CC(C(C)C)(CN(C1)C3c1ccccc1)C2O (stereo not drawn)	-	-	-	-	-
C=CCOc1ccc(C2C(C#N)=C(N)N(Nc3ccccc3)C3=C2C(=O)CCC3)cc1OC (stereo not drawn)	-	-	-	-	70.2
Cc1cc(OCC(=O)N2CCCC2)cc(C)c1Cl	-	-	-	-	-
CCCc1c(O)c2ccccc2n(-c2ccccc2)c1=O	-	-	-	-	-
COc1ccc(CCNc2oc(-c3ccccc3OC)nc2C#N)cc1OC	-	98	-	-	72
COC(=O)C1=C(N)Oc2cc(C)n(Cc3ccccc3)c(=O)c2C1c1ccccc1 (stereo not drawn)	-	-	-	-	75
Cc1cccc(C)c1-n1nnnc1C1(Nc2ccccc2)CCCCC1	-	61.0	-	-	61.1
CCN1c2cccc3cccc(c23)S1(=O)=O	-	78	-	6.2	-
CC(c1cccs1)N(Cc1ccco1)C(=O)Nc1ccc(Cl)c(Cl)c1 (stereo not drawn)	-	78	-	-	97
SMILES	PLAP activator	CYP2C19 inhib	CYP2C19 act	CYP2C9 activ	CYP2C9 inh
CCc1ccc2[nH]c(=O)c(CN(Cc3ccc(OC)cc3)Cc3nnnn3CCOC)cc2c1	-	55	-	-	57
COc1ccc(CCCc2nnc(SCC(=O)Nc3nccs3)n2C)cc1C	-	59.1	-	-	-
O=C(NCC(c1cccnc1)N1CCN(c2ccccc2)CC1)c1ccc2c(c1)OCO2 (stereo not drawn)	-	58.7	-	-	75.9
CCN(CC(N)=O)S(=O)(=O)c1ccc(Br)cc1	-	-	-	-	-
Cc1ccc(NC(=O)c2cccc(N3C(=O)CCC3=O)c2)nc1	-	-	-	-	-
COc1ccc(N=C2SC(CC(=O)Nc3ccccc3)C(=O)N2CC2CCCO2)cc1 (stereo not drawn)	-	-	-	-	73.4
O=C(CN1c2cccc3cccc(c23)S1(=O)=O)N1CCOCC1	-	-	-	-	-
CSC1=N/C(=C\c2ccc(C)o2)C(=O)S1	-	-	-	-	-
CSc1cccc(NS(=O)(=O)c2cccc3nsnc23)c1	-	58	-	-	64
Cc1cccc(C)c1NC(=O)N1CCC(c2nc3ccccc3o2)CC1	-	-	-	-	-
Cc1cccc(-n2cnc(C(=O)N/N=C\c3ccc(Br)cc3)c2)n1	-	-	-	-	-
O=C(N/N=C\c1ccc(Cl)cc1)c1sccc1-n1cccc1	-	-	-	-	-

Screens (PubChem BioAssay)
